Screening results as filed in PubChem BioAssay.
IDE exosite FP – exo-site inhibitors of human IDE, primary screen, biochemical, fluorescence anisotropy, probe displacement | Insulin-degrading enzyme (Homo sapiens), P14735 | z-score at 20 µM | AID 1259349, 2017 | 17,000 tested, 6.3% active | purified IDE, FL-6b probe fluorescence polarization; active compounds read low;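 active = z-score of -3 or lower, meaning strong loss of probe binding signal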;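 note: His-tagged human IDE residues 42-1019 made in E. coli with 30 nM FL-6b probe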
Target sequence (P14735 42-1019 limits assumed): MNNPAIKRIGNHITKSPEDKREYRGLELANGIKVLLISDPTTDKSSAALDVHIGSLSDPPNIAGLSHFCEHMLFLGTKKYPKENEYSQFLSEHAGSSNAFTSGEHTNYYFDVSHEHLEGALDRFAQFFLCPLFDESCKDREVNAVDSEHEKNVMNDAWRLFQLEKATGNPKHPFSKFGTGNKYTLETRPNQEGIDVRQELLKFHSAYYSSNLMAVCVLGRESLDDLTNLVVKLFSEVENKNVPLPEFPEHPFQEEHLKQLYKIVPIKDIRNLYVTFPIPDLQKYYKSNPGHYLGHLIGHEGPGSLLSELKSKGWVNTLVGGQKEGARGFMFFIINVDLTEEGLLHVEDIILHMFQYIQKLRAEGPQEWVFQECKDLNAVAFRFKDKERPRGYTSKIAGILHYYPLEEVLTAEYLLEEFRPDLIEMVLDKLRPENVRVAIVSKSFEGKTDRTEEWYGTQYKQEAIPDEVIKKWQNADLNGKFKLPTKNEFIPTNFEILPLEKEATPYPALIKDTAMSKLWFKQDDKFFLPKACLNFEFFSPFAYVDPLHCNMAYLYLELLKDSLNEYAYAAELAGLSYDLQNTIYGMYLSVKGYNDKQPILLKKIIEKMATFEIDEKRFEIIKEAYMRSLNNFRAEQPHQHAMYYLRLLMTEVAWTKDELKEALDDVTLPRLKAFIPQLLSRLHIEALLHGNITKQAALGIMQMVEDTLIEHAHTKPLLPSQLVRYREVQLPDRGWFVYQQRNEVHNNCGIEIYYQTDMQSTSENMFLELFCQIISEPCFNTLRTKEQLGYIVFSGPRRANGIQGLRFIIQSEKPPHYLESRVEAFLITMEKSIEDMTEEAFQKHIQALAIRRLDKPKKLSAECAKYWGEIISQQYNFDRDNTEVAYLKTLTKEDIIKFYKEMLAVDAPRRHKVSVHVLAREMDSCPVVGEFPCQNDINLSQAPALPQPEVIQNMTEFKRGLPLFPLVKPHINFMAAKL
Numbers stand for hits; 0 = inactive; ! = a repeat was not active. Many of the other results were omitted from the sample, so hits are more common in it than they were.

SMILES	IDE exosite FP
N#C[C@H]1[C@H](c2ccc(-c3ccccc3F)cc2)[C@@H](CO)N1C(=O)c1ccccn1	0
O=C(c1ccncc1)N1CC(=O)N2[C@@H](CO)[C@H](c3ccc(/C=C/c4ccccc4)cc3)[C@@H]2C1	-16
COc1cccc(-c2ccc([C@@H]3[C@@H](CO)N4C(=O)CN(C(=O)C5CCOCC5)C[C@H]34)cc2)c1	0
CCC(=O)NC[C@H]1[C@@H](c2ccccc2)[C@H](CO)N1C(=O)C1CC1	0
C/C=C/c1ccc([C@@H]2[C@H](CO)N3C(=O)CN(C(=O)c4ccncc4)C[C@@H]23)cc1	0
Cc1ccc(S(=O)(=O)N[C@H]2C=C[C@@H](CC(=O)NCc3ccc(Cl)c(Cl)c3)O[C@@H]2CO)cc1	0
C[C@@H]1CN([C@H](C)CO)C(=O)c2ccccc2-c2ccccc2CO[C@@H]1CN(C)Cc1ccc2c(c1)OCCN2C	0
COc1cccc(-c2ccc([C@@H]3[C@@H](CO)N(C(=O)Cc4ccccc4)[C@H]3C#N)cc2)c1	0
COc1cccc(-c2ccc(C3[C@@H]4CN(C(=O)C5CCOCC5)C[C@H]3N4)cc2)c1 (stereo partly drawn)	-7.1!
COCC(=O)N1[C@H](CO)[C@@H](c2ccccc2)[C@@H]1C#N	0
COc1ccc(S(=O)(=O)N2CCCCN3[C@@H](CO)[C@H](c4ccc(C#CCC(C)C)cc4)[C@@H]3C2)cc1	0
COc1cccc(-c2ccc(C3[C@H]4CNC[C@@H]3N4C(=O)Nc3cc(F)ccc3F)cc2)c1 (stereo partly drawn)	0
O=C(NC[C@@H]1N[C@@H](CO)[C@@H]1c1ccc(-c2ccccc2F)cc1)c1ccccn1	-4.5
COCC(=O)NC[C@H]1[C@@H](c2ccccc2)[C@H](CO)N1C(C)=O	0
COc1cc(CN2CC3(CN(S(=O)(=O)c4cccc(F)c4)C3)c3c([nH]c4cc(OC)ccc34)[C@H]2CO)cc(OC)c1	0
Cn1cnc(S(=O)(=O)N2CCCCN3[C@H](CO)[C@H](c4ccc(-c5ccccc5F)cc4)[C@H]3C2)c1	-4.6
CCS(=O)(=O)N1CC(=O)N2[C@H](CO)[C@@H](c3ccc(-c4cccc(F)c4)cc3)[C@@H]2C1	-3.2
CCCNC(=O)N1CC(=O)N2[C@H](C1)[C@@H](c1ccc(C#CCC3CCCC3)cc1)[C@@H]2CO	0
C[C@H](O)C#Cc1ccc([C@@H]2[C@H]3CN(C(=O)c4ccncc4)CCCCN3[C@H]2CO)cc1	0
C/C=C/c1ccc([C@@H]2[C@@H](CN(CC)C(=O)CN(C)C)N(C(C)=O)[C@H]2CO)cc1	0
O=C(c1cnccn1)N1CC(=O)N2[C@H](CO)[C@H](c3ccc(-c4ccc(F)cc4)cc3)[C@H]2C1	0
CN1CCN(C(=O)C[C@H]2CC[C@@H]3[C@@H](COc4ccc(NC(=O)C5CCOCC5)cc4C(=O)N3C)O2)CC1	0
C/C=C/c1ccc([C@H]2[C@H]3CN(C(=O)c4ccncc4)CC(=O)N3[C@H]2CO)cc1	0
N#C[C@H]1[C@@H](c2ccc(C#Cc3ccccc3F)cc2)[C@H](CO)N1C(=O)C1CC1	0
COc1cccc(-c2ccc([C@@H]3[C@@H](CO)N4C(=O)CN(C(=O)C5CC5)C[C@@H]34)cc2)c1	-15
SMILES	IDE exosite FP
OC[C@@H]1[C@@H](c2ccc(C#Cc3ccccc3)cc2)[C@H]2CN(CC3CCOCC3)CCCCN12	0
N#C[C@@H]1[C@H](c2ccc(C3=CCCCC3)cc2)[C@H](CO)N1S(=O)(=O)c1cccc(F)c1	0
O=C(NC1CCC1)[C@@H]1[C@@H](CO)[C@@H]2Cn3c(ccc(-c4ccncc4)c3=O)[C@H]1N2Cc1cocn1	0
O=C(CC1CC1)N1CC(=O)N2[C@H](C1)[C@H](c1ccc(/C=C/c3ccccc3)cc1)[C@@H]2CO	-3.8
CC(C)NC(=O)N1CCCCN2[C@H](C1)[C@H](c1ccc(C#Cc3ccccc3)cc1)[C@@H]2CO	-13
CCC(=O)N1C[C@H](C)[C@H](OC)CN(C)C(=O)c2ccc(NC(=O)CC(F)(F)F)cc2OC[C@@H]1C	0
O=C(CN1CCOCC1)N1CCCCN2[C@H](CO)[C@H](c3ccc(-c4ccccc4)cc3)[C@H]2C1	0
COc1ccc2c3c([nH]c2c1)[C@@H](CO)N(C(=O)Nc1ccc(F)cc1)CC31CN(C(=O)c2ccccn2)C1	0
CO[C@@H]1CC[C@H]2CCOc3ccc(C#N)cc3C(=O)N(C)C[C@@H](c3ccccc3)CC(=O)N(C)C[C@@H]1O2	0
CC(=O)N1CC(=O)N2[C@H](CO)[C@@H](c3ccc(-c4ccc(C)cc4)cc3)[C@H]2C1	0
CC(C)NC(=O)N1[C@H](CO)[C@@H](c2ccccc2)[C@H]1CN(C)C(=O)c1ccncc1	0
CCC(=O)N1CC(=O)N2[C@H](CO)[C@H](c3ccc(C#Cc4cccc(F)c4)cc3)[C@H]2C1	-3.99
COc1ccc(NC(=O)N2CCC3(CC2)CN(C(=O)c2cccnc2)[C@@H](CO)c2[nH]c4cc(OC)ccc4c23)cc1	0
COc1ccccc1-c1cnc2c(c1)C(=O)N([C@@H](C)CO)C[C@@H](C)[C@@H](CN(C)C(=O)CC1CC1)O2	0
N#C[C@@H]1[C@H](c2ccc(C#Cc3ccccc3F)cc2)[C@H](CO)N1C(=O)C1CC1	0
CC(C)C(=O)Nc1ccc2c(c1)C(=O)N(C)[C@H]1CC[C@@H](CC(=O)NCCc3ccccc3)O[C@@H]1CO2	0
COc1ccccc1NC(=O)N1CCCCN2[C@H](CO)[C@H](c3ccc(-c4cccc(C)c4)cc3)[C@@H]2C1	0
C[C@@H](NC(=O)C[C@H]1C=C[C@@H](NS(=O)(=O)c2cccc(F)c2)[C@@H](CO)O1)c1ccccc1	0
N#C[C@@H]1N[C@H](CO)[C@H]1c1ccc(C2=CCCC2)cc1	0
Cc1noc(C)c1S(=O)(=O)Nc1ccc2c(c1)C(=O)N([C@@H](C)CO)C[C@H](C)[C@H](CN(C)Cc1ccc(C(=O)O)cc1)OCCCC[C@H](C)O2	0
O=C(c1ccccc1F)N1C[C@@H]2[C@H](c3ccccc31)[C@H](CO)N2C(=O)Nc1ccccc1	0
N#C[C@H]1[C@H](c2ccc(-c3cccnc3)cc2)[C@H](CO)N1C(=O)C1CC1	0
COc1cccc(NC(=O)N2C[C@@H](O)COC[C@H]3O[C@H](CC(=O)N(C)C)CC[C@@H]32)c1	0
COc1cccc(C#Cc2ccc([C@H]3[C@H](CO)N4C(=O)CN(C(=O)C5CC5)C[C@@H]34)cc2)c1	-4.6
COc1ccc(C#Cc2ccc([C@H]3[C@H]4CN(C(C)=O)CC(=O)N4[C@H]3CO)cc2)cc1	0
SMILES	IDE exosite FP
COc1cccc(C#Cc2ccc([C@@H]3[C@@H](C#N)N(C(=O)c4ccccn4)[C@H]3CO)cc2)c1	0
COc1cccc(-c2ccc([C@H]3[C@H](CO)N4C(=O)CN(C(=O)c5cccnc5)C[C@@H]34)cc2)c1	0
CC(C)NC(=O)Nc1ccc2c(c1)C(=O)N(C)[C@@H]1CC[C@@H](CC(=O)NCc3ccc(F)cc3)O[C@@H]1CO2	0
COc1ccc(-c2ccc([C@H]3[C@H]4CN(Cc5ccccc5)CC(=O)N4[C@H]3CO)cc2)cc1	0
CCC(=O)N1CC(=O)N2[C@H](CO)[C@@H](c3ccc(C#Cc4cccc(F)c4)cc3)[C@@H]2C1	0
CCC(=O)N1[C@H](CN(C(C)C)S(C)(=O)=O)[C@H](c2ccccc2)[C@@H]1CO	0
CC(C)(O)C#Cc1ccc([C@@H]2[C@@H](CO)N3CCCCN(C(=O)c4cccnc4)C[C@H]23)cc1	0
Cc1ccc(-c2ccc([C@@H]3[C@H](CO)N4C(=O)CN(C(=O)NC(C)C)C[C@@H]34)cc2)cc1	0
N#Cc1cccc(-c2ccc([C@@H]3[C@H]4CN(C(=O)Nc5ccccc5)CCCCN4[C@H]3CO)cc2)c1	0
